Laboratory results from PubChem BioAssay AID686978 (National Center for Advancing Translational Sciences (NCATS), 2013).
Screen size: about 420,000 compounds; about 64,000 (15%) were called active. About 27% were inconclusive and are not listed. The call rests on the fitted dose curve; in most records, active means well fitted inhibition curve with a large enough effect; inconclusive means small, poorly fitted or top-dose-only effect; inactive means flat fitted curve, though single readings scatter. A selection follows. A call without a number means that no potency is given here.

test: qHTS for Inhibitors of human tyrosyl-DNA phosphodiesterase 1 (TDP1): qHTS in cells in absence of CPT; conditions: DT40 Tdp1-/- hTDP1 cells, no CPT, ATP luminescence, 48 h; activity change, negative = growth inhibition: at 46.2 µM (top of the series); further: nearly all actives have a fitted effect of over 55% in size
Excerpt: Human tyrosyl-DNA phosphodiesterase 1 (TDP1) is a novel repair gene, and we propose to use it as a new target for anticancer drug development. TDP1 is not an essential protein, but under treatment with topoisomerase I poison (camptothecin: CPT), TDP1 works as a critical factor for cell survival. To directly identify novel TDP1 inhibitors active in a cellular environment, we have knocked-out the Tdp1 gene in chicken DT40 cells (Tdp1-/-) and generated a complemented counterpart cells that contains a stable transfection of the human TDP1 gene (Tdp1-/-;hTDP1 cells). For the primary screen, Tdp1-/-;hTDP1 cells will be exposed to small molecules in the presence or absence of CPT, and their growth kinetics will be evaluated after 48 hours by measuring ATP activity. […] The hit compounds will then be evaluated in the presence or absence of CPT using Tdp1-/- cells. […] In tertiary assays, biochemical gel-based assays will be used to assess whether the hit compounds specifically target TDP1.
To this end, we have screened this cell line against the MLSMR in two primary screens. In one screen we add CPT and in the other we screen in the absence of CPT; this AID represents the screen where CPT was absent.
NIH Chemical Genomics Center [NCGC]
NIH Molecular Libraries Probe Centers Network [MLPCN]
Assay Submitter (PI): Yves Pommier, NCI
DT40-hTDP1 cells without 20 nM Camptothecin (add 20 microL of DMSO in 1 L of cell culture medium) were dispensed at 400 cells/5microL/well in tissue culture treated 1536-well white wall/solid bottom assay plates (Greiner Bio-One North America, NC, U.S.A.) using a Multidrop Combi 8 channel dispenser (Thermo Fisher, Waltham, MA, USA). 23 nL compounds and controls were transferred using the pin tool (Kalypsys, San Diego, CA, USA) to the assay plates. The assay plates were then incubated at 37 masculineC for a minimum 48 hr. Three microL of Cell Titer Glo solution was added to the plates and incubated at RT in dark for 30 min. Luminescence was read using ViewLux (Perkin Elmer) with 1 sec exposure slow speed, high gain and 2x binning.
Potency means the concentration at half of the fitted maximal effect.

Compound | Potency
Cc1cc(NS(=O)(=O)c2ccc(NC(=O)c3ccccc3C)cc2)nc(C)n1 | inactive
Oc1ccccc1-c1nc2ccc(Cl)cn2c1Nc1ccc2c(c1)OCCO2 | 23.1 µM (active)
Cc1c(Cl)cccc1NC(=S)NCc1ccc2c(c1)OCO2 | inactive
C=CCC1(C#N)C(=S)NC(C)=C(C(=O)OCC)C1c1ccccc1 (centres undefined) | 29.1 µM (active)
Cc1nn(-c2ccccc2)c(Cl)c1C(=O)Nc1ccccc1 | inactive
COc1ccc(OC)c(-n2c(=S)[nH]c3cc(C(=O)N4CCCCC4)ccc3c2=O)c1 | inactive
CCOc1cc(NC(=S)NCc2ccco2)c(OCC)cc1NC(=O)c1ccco1 | inactive
CC(=O)Nc1ccc(CN2CCC(Oc3ccc(C(=O)N4CCCC4)cc3)CC2)cc1 | inactive
CC(C)(C)c1ccc(C(=O)NNC(=O)Cc2ccccc2)cc1 | inactive
CN1CCC2(CC1)CCN(S(=O)(=O)c1ccccc1)CC2 | inactive
O=C(c1ccc(Oc2ccc(Cl)cc2)c([N+](=O)[O-])c1)N1CCCC1 | 14.6 µM (active)
O=C(NC1CCCCC1)c1ccc(Cn2c(SCc3ccccc3)nc3cccnc32)cc1 | inactive
O=C1c2ccccc2C(=O)c2c1cccc2N1CCN(Cc2ccccc2)CC1 | 18.4 µM (active)
Cc1ccc(CN(CC(=O)NC2CCCCC2)C(=O)c2csnn2)cc1 | inactive
Cc1cc(NC(=O)CCC2COc3ccccc3O2)no1 (centres undefined) | inactive
O=C(CCCN1C(=O)/C(=C/c2ccccc2)SC1=S)Nc1ccc(O)cc1 | inactive
CNC(=O)c1ccsc1NC(=O)c1ccc(S(=O)(=O)N2CCOCC2)cc1 | 23.1 µM (active)
COCCn1c(-c2ccc(OC)c(OC)c2)nc2ccccc21 | inactive
COc1cc(C(=O)N2CCN(C(=O)COc3cccc(C)c3)CC2)cc(OC)c1OC | inactive
O=C(NCc1cccnc1)c1ccc(CS(=O)(=O)c2ccc(Br)cc2)o1 | 14.6 µM (active)
N#Cc1ccc(C(c2ccc(C#N)cc2)n2cncn2)cc1 | inactive
CC1C=CCC2C(=O)N(c3cccc(C(=O)N4CCCCCC4)c3)C(=O)C12 (centres undefined) | inactive
C/C(=C\C(=O)c1ccc(Br)cc1)N1CCCCC1 | inactive
Cc1ccc2[nH]c(=O)c(CN(C)S(=O)(=O)c3cccc4nonc34)cc2c1 | inactive
Cn1c(Cc2cccs2)nnc1SCC(=O)Nc1ccccc1 | inactive
Cc1cc(=O)oc2cc(OC(C)C(=O)NCCc3ccc(S(N)(=O)=O)cc3)ccc12 (centres undefined) | inactive
Cc1cc(Cl)ccc1N1C(=O)CC(SCCC(=O)O)C1=O (centres undefined) | inactive

Compound | Potency
Cc1ccc(S(=O)(=O)N[C@H](CO)C(C)C)cc1 | inactive
O=S(=O)(NCc1ccccc1Cl)c1cnc[nH]1 | inactive
CCOC(=O)C1CCCN(S(=O)(=O)c2ccc(-n3cnnn3)c(C)c2)C1 (centres undefined) | inactive
O=C(CCCn1c(=O)c2sccc2n(CC(=O)NCC2CCCO2)c1=O)NCc1ccco1 (centres undefined) | inactive
CCOc1ccc(C(=O)NCCCN2CCCC2=O)cc1 | inactive
CCc1nc2c(OCC(=O)C(C)(C)C)cccn2c1N(C)C(=O)c1ccccc1F | inactive
COc1ccc(N2CCN(C(=O)COc3ccc4c(C)cc(=O)oc4c3)CC2)cc1 | inactive
CCOC(=O)c1c(C)[nH]c(C(=O)OCC(=O)c2ccc(OC)cc2OC)c1C | inactive
Cc1ccc(N2NC(=O)/C(=C/C=C/c3ccco3)C2=O)cc1C | inactive
CCCCCCCCOC1OC(CO)C(O)C(O)C1NC(C)=O (centres undefined) | inactive
CC(=O)Nc1cccc([N+](=O)[O-])c1 | inactive
CC(C)CN(C(=O)c1cccc(S(=O)(=O)N2CCCCC2)c1)C1CCS(=O)(=O)C1 (centres undefined) | inactive
CC1CCN(C(=O)/C(=C\c2ccccc2F)NC(=O)c2ccccc2)CC1 | inactive
CCOC(=O)c1c(N)sc(C(C)=O)c1C | inactive
Cc1ccc2nc(/C(C#N)=C\c3ccc(OC(=O)c4cccs4)cc3)[nH]c2c1 | 6.51 µM (active)
CC(C)OCCCNc1nc2c(c(=O)n(Cc3ccccc3F)c(=O)n2C)n1C | inactive
Cc1cc(C(=O)NCCCc2ccccc2)no1 | inactive
Cc1ccc(CSc2oc(-c3cccs3)nc2S(=O)(=O)c2ccc(C)cc2)cc1 | 5.17 µM (active)
CCCCn1c(N)c(N(CC(C)C)C(=O)C2CSC3(C)CCC(=O)N23)c(=O)[nH]c1=O (centres undefined) | inactive
Cc1ccc(NC(=O)CN2CCc3ccccc3C2)cc1 | inactive
Cc1ccccc1CSc1nnc(-c2cccnc2)n1N | inactive
O=C(Nc1ccc2c(c1)nc1n2CCCCC1)c1cc(S(=O)(=O)N2CCOCC2)ccc1Cl | 14.6 µM (active)
O=C1C(c2ccccn2)=[N+]([O-])c2ccccc21 | inactive
COCCNC(=O)C(OC(=O)c1cccs1)c1ccc(F)cc1 (centres undefined) | inactive
CCN(CC)S(=O)(=O)c1ccc(NC(=O)CN(c2cccc(F)c2)S(C)(=O)=O)cc1 | inactive
Cc1cccc(OCc2nnc(SCn3nnc4ccccc4c3=O)o2)c1 | inactive
CCc1cccc(C)c1NS(=O)(=O)c1ccc(-c2cc(C)no2)s1 | 0.517 µM (active)
